# The panel holds about 83,000 compounds, 20% with a hit somewhere; the sample as a whole holds those more often.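 Single-dose data. Exposure time 48 hours. Values below 10 considered active.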 A number with no mark means an inactive call. Activity calls are given as the source filed them.
# Assays:
# Experiment in all cases: NCI-60 one-dose screen, 48 h (100 = growth as untreated, 0 = no growth, -100 = all killed)
# Details in all cases: 10 µM unless noted
# SR leukemia = tested on: SR leukemia
# RPMI-8226 leukemia = tested on: RPMI-8226 leukemia
# OVCAR-8 ovarian = tested on: OVCAR-8 ovarian
# OVCAR-5 ovarian = tested on: OVCAR-5 ovarian
# OVCAR-4 ovarian = tested on: OVCAR-4 ovarian
# SK-OV-3 ovarian = tested on: SK-OV-3 ovarian
# IGROV1 ovarian = tested on: IGROV1 ovarian
# OVCAR-3 ovarian = tested on: OVCAR-3 ovarian
# HS 578T breast = tested on: HS 578T breast
# NCI/ADR-RES ovarian = tested on: NCI/ADR-RES ovarian
# T-47D breast = tested on: T-47D breast
# BT-549 breast = tested on: BT-549 breast
# MDA-MB-435 melanoma = tested on: MDA-MB-435 melanoma
# SW-620 colon = tested on: SW-620 colon
# MCF7 breast = tested on: MCF7 breast
# HCT-116 colon = tested on: HCT-116 colon
# HCC-2998 colon = tested on: HCC-2998 colon
# KM12 colon = tested on: KM12 colon
# MDA-MB-468 breast = tested on: MDA-MB-468 breast
Compound,growth (SR leukemia),growth (RPMI-8226 leukemia),growth (OVCAR-8 ovarian),growth (OVCAR-5 ovarian),growth (OVCAR-4 ovarian),growth (SK-OV-3 ovarian),growth (IGROV1 ovarian),growth (OVCAR-3 ovarian),growth (HS 578T breast),growth (NCI/ADR-RES ovarian),growth (T-47D breast),growth (BT-549 breast),growth (MDA-MB-435 melanoma),growth (SW-620 colon),growth (MCF7 breast),growth (HCT-116 colon),growth (HCC-2998 colon),growth (KM12 colon),growth (MDA-MB-468 breast)
C/C(=N\Nc1ccc(S(N)(=O)=O)cc1)c1cnn(-c2cc(=O)[nH]c3ccc(Br)cc23)c1C,4.11% (active),74.3%,80.5%,81.4%,67.7%,69.2%,56.9%,56.2%,28.4%,90.1%,17.5%,37.7%,4.39% (active),75.7%,23.1%,58.5%,73.4%,53.7%,-10.8% (active)
COc1ccc(N=Nc2c(N)nn3c(-c4cc5ccccc5oc4=O)ccnc23)cc1,21%,72.8%,38.8%,68.5%,70.8%,57.8%,29.4%,74.3%,29.1%,22.1%,53.2%,29.5%,75.5%,31.3%,29%,37.9%,38.1%,51.1%,24.7%
CN(C)c1nc(NCCNS(=O)(=O)c2ccc(C(=O)/C=C/c3ccccc3)cc2)nc(N2CCOCC2)n1,-42.7% (active),0.0245% (active),83.4%,93.6%,88.3%,97.7%,80.5%,111%,76.1%,82.4%,73.1%,94.3%,83.3%,-11.3% (active),-4.51% (active),-28.5% (active),89.4%,-11.1% (active),52.1%
NCCCCn1c(SCCc2c[nH]c3ccccc23)nnc1-c1ccc2ccccc2n1,-19.7% (active),-50.3% (active),-9.11% (active),26%,-11.1% (active),22.3%,3.95% (active),10.4%,-25.4% (active),62.3%,-63.4% (active),54.5%,-75% (active),-73.1% (active),-88.8% (active),-94.1% (active),-90.2% (active),13.1%,-87.1% (active)
CN(C)c1nc(NCCNS(=O)(=O)c2ccc(C(=O)/C=C/c3ccc(C(F)(F)F)cc3)cc2)nc(N2CCOCC2)n1,-23% (active),-44.2% (active),1.73% (active),5.43% (active),56.5%,76.2%,-93.9% (active),-43% (active),67.8%,-31.5% (active),-61.2% (active),-20.8% (active),-59.4% (active),-76.7% (active),-84.5% (active),-91.4% (active),-97.6% (active),-80.7% (active),-96.1% (active)
Cc1oc(-c2ccccc2)nc1CN[C@@H]1C[C@@H]2C[C@H]([C@H]1C)C2(C)C,-6.32% (active),-3.45% (active),82.6%,30.7%,74.5%,73.5%,37.6%,84.4%,69.2%,-38.1% (active),0.388% (active),39.3%,71.3%,22.8%,-4.81% (active),9.06% (active),-75.6% (active),64.3%,-83.7% (active)
CN1CCN(c2ccc3c4c(cccc24)C(=O)N(c2cccc(-c4nn(-c5ccccc5)cc4-c4nc5ccccc5s4)c2)C3=O)CC1,-25% (active),43.1%,94.6%,122%,103%,135%,93.8%,118%,91.7%,95.2%,109%,97.1%,95.1%,93%,5.13% (active),79%,79.2%,73.5%,94.1%
Cc1ccc(Cl)cc1NC(=O)N/C(N)=N/c1nc2ccccc2s1,5.59% (active),-7.24% (active),-51.4% (active),-28.7% (active),-34.8% (active),-25.6% (active),-4.38% (active),-67.7% (active),19%,-34.8% (active),32.4%,-7.19% (active),-63.9% (active),1.84% (active),4.25% (active),-51.9% (active),-14.8% (active),-28.7% (active),-30.1% (active)

# Reference: PubChem BioAssay (NCI)
